# Measurements published in the supplement of paper PMC10849652.
# About 7,900 targets were measured; listed, in parts, are those with a hit and a random draw of the rest. About 0.6% of all pairs of compound and target were hits. A number with no mark means an inactive call.
# Legend:
# Assay in all cases: log2 fold change, soluble protein after heating vs DMSO (PISA); higher = thermal stabilisation; K562 cells, 10 uM, 30 min; active = over 0.2 and 3.5 SD of the protein, either way, in both replicates (recomputed)
# ZEB2 = ZEB2 (UniProt O60315)
# Chain of ZEB2 (O60315 whole entry, looked up): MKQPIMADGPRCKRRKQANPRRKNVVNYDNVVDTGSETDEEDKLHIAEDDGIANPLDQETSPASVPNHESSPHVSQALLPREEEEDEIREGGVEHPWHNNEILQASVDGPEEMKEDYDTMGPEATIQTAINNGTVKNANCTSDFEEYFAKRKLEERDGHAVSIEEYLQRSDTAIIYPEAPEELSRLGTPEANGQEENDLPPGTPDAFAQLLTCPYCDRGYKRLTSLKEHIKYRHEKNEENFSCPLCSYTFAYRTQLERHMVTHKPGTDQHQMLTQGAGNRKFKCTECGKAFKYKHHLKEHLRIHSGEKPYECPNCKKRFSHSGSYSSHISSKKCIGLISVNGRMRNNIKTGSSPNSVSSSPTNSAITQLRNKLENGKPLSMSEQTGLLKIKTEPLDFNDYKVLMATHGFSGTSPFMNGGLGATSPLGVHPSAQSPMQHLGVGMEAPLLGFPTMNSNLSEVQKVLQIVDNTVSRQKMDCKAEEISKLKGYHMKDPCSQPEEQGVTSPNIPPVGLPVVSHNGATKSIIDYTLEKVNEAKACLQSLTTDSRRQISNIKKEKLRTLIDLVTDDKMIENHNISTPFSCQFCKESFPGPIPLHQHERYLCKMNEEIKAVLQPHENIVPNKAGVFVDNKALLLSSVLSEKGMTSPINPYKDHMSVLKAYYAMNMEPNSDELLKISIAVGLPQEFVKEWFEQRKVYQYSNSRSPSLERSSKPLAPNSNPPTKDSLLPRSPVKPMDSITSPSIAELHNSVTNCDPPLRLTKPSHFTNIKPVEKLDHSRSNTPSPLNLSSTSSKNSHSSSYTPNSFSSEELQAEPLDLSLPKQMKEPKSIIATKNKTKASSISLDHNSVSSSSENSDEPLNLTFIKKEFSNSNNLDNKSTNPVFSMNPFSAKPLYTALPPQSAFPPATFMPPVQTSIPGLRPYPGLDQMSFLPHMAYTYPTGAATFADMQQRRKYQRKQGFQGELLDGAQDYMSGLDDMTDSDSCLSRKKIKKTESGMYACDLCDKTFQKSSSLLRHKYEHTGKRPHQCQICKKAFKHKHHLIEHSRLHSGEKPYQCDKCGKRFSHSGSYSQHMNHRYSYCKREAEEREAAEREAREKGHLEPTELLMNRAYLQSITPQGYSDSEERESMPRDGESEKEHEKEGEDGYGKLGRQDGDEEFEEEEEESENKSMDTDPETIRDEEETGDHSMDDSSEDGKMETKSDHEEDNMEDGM
# Method in brief: (§1)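 Soluble protein was defined as the supernatant after 21,000xg for 90 min. It came from K562 cells at 2×10^6 cells/mL given 10 μM compound for 30 min, heated in aliquots for 3 min across 48°C-58°C, pooled, and extracted in PBS with 0.5% NP-40 at 4°C, and was quantified by TMTpro 16plex LC-MS/MS with equalised channel sums. Thermal stability against control samples, from duplicates, is reported as log2 fold change.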
# ZER1 = ZER1 (UniProt Q7Z7L7)
# Chain of ZER1 (Q7Z7L7 whole entry, looked up): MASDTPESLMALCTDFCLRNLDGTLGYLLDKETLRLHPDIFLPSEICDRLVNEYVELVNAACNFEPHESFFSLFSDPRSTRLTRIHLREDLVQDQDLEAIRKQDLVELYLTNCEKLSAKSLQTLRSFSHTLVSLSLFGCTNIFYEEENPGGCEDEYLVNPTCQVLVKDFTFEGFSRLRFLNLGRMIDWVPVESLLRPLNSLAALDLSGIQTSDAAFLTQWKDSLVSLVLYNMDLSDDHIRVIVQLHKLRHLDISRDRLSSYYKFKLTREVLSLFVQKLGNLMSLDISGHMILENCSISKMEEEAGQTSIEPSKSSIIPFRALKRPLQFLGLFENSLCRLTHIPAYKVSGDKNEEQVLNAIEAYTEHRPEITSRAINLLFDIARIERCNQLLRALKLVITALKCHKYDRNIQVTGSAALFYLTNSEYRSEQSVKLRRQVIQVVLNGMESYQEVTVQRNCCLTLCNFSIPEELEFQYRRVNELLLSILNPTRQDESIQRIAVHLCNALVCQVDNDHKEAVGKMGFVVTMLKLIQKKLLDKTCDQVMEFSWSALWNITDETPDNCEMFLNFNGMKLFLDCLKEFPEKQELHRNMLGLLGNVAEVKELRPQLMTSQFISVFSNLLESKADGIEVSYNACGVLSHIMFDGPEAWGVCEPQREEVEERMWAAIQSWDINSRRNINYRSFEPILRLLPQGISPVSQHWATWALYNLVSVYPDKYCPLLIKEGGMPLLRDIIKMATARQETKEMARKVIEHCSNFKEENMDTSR
# Method in brief: as §1
# ZFAND5 = ZFAND5 (UniProt O76080)
# Chain of ZFAND5 (O76080 whole entry, looked up): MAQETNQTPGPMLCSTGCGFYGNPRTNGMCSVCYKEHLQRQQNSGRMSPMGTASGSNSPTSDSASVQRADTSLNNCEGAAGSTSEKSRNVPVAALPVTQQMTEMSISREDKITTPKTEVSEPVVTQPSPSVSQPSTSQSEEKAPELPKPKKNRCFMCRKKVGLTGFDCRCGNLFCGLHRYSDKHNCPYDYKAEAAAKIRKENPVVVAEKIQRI
# Method in brief: as §1
# ZFAND6 = ZFAND6 (UniProt Q6FIF0)
# Chain of ZFAND6 (Q6FIF0 whole entry, looked up): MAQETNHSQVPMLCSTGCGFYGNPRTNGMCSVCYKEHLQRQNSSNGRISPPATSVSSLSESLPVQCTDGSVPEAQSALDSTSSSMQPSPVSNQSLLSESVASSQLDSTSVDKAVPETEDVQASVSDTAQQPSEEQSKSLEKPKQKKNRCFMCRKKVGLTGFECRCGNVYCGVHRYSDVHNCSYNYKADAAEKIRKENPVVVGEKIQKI
# Method in brief: as §1
# ZFP91 = ZFP91 (UniProt Q96JP5)
# Method in brief: as §1
# ZFPL1 = ZFPL1 (UniProt O95159)
# Chain of ZFPL1 (O95159 whole entry, looked up): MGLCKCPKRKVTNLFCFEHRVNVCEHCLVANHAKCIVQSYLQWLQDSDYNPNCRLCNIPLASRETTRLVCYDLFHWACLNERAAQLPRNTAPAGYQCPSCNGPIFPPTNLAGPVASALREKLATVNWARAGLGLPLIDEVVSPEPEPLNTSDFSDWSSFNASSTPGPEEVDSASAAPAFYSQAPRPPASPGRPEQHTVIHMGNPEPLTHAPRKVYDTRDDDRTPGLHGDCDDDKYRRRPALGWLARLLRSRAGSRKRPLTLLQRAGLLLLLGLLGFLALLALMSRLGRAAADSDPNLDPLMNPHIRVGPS
# Method in brief: as §1
# ZMAT2 = ZMAT2 (UniProt Q96NC0)
# Chain of ZMAT2 (Q96NC0 whole entry, looked up): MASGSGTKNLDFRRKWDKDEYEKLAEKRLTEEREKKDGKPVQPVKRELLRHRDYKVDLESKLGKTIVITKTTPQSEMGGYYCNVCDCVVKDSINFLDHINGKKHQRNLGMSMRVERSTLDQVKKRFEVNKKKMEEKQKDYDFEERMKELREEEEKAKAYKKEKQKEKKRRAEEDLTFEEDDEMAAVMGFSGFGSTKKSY
# Method in brief: as §1
# ZMYM1 = ZMYM1 (UniProt Q5SVZ6)
# Method in brief: as §1
# ZMYM3 = ZMYM3 (UniProt Q14202)
# Chain of ZMYM3 (Q14202 whole entry, looked up): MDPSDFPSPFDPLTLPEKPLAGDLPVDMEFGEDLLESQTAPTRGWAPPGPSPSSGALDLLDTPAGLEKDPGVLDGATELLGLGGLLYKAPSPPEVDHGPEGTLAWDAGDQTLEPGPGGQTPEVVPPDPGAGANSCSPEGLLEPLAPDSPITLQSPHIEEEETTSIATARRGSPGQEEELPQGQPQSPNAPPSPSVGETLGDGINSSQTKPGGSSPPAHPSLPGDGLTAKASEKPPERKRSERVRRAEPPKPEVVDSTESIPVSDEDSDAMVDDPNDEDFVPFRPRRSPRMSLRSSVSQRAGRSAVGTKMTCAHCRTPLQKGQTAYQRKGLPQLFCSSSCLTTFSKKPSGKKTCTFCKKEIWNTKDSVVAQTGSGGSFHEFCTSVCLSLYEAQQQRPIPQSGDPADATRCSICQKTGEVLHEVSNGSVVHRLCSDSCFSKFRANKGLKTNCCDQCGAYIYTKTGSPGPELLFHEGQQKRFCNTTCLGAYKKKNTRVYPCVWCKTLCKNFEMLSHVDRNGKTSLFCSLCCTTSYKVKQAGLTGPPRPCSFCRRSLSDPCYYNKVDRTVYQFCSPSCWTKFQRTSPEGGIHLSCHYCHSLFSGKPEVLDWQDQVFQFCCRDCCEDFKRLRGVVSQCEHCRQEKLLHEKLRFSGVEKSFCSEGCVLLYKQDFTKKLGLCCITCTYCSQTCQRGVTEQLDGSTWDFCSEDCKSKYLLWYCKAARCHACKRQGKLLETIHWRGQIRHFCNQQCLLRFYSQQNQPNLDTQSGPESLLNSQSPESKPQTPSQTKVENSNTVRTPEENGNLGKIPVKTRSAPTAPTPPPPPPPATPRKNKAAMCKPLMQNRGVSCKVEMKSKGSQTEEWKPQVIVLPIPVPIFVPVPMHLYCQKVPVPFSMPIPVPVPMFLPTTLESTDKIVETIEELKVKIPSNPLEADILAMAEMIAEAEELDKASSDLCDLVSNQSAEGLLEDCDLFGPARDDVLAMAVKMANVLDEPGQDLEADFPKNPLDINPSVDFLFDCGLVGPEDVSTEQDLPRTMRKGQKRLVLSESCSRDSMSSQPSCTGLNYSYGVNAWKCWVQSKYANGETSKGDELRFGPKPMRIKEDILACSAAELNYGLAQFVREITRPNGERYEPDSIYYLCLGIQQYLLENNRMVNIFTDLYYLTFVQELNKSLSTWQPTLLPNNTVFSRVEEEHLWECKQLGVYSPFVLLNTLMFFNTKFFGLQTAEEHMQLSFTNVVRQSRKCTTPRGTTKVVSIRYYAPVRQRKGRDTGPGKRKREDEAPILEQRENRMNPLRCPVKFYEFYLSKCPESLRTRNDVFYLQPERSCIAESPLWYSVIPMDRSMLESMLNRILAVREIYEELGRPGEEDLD
# Method in brief: as §1
# ZNF143 = ZNF143 (UniProt P52747)
# Chain of ZNF143 (P52747 whole entry, looked up): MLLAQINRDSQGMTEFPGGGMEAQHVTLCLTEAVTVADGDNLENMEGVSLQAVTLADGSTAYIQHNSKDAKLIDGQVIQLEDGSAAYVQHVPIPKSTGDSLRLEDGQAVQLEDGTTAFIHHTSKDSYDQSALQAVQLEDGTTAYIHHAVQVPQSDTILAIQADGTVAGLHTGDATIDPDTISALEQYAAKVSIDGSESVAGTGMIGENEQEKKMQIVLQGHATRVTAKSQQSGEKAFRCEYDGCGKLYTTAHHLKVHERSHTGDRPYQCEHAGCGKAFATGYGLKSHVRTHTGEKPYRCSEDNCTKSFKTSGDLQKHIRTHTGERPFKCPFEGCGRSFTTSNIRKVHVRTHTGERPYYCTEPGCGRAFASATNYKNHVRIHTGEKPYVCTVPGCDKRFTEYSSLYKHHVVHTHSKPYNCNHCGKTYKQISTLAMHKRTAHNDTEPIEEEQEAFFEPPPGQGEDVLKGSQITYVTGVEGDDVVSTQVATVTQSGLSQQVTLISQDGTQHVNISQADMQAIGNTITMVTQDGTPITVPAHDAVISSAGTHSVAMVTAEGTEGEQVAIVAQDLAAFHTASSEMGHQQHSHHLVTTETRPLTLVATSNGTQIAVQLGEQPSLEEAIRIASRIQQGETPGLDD
# Method in brief: as §1
Structure (SMILES),log2 fold change (ZEB2),log2 fold change (ZER1),log2 fold change (ZFAND5),log2 fold change (ZFAND6),log2 fold change (ZFP91),log2 fold change (ZFPL1),log2 fold change (ZMAT2),log2 fold change (ZMYM1),log2 fold change (ZMYM3),log2 fold change (ZNF143)
O=C1NC(=O)/C(=C\c2ccc3nccnc3c2)S1,-0.177,0.031,-0.017,0.007,0.051,0.021,-0.015,0.005,0.079,0.045
Cc1ccc(-n2nc(C(C)(C)C)cc2NC(=O)Nc2ccc(OCCN3CCOCC3)c3ccccc23)cc1 [doramapimod],0.032,-0.163,0.106,0.017,0.109,-0.098,-0.024,0.003,-0.009,0.01
Nc1ccccc1NC(=O)c1ccc(CNC(=O)OCc2cccnc2)cc1 [entinostat],-0.03,0.049,-0.031,-0.007,-0.054,-0.03,0.081,-0.012,-0.073,-0.012
Cc1cc(Nc2cc(N3CCN(C)CC3)nc(Sc3ccc(NC(=O)C4CC4)cc3)n2)n[nH]1 [tozasertib],0.022,0.008,-0.076,-0.084,0.01,0.009,-0.039,-0.043,-0.033,0.057
CC(C)c1cnn2c(NCc3ccccc3)cc(NCCCCCCN)nc12,-0.187,-0.072,0.072,0.075,0.007,0.146,0.138,0.09,0.04,-0.158
Cc1ncc(-c2ccnc(Nc3ccc(S(C)(=O)=O)cc3)n2)n1C(C)C,-0.05,0.058,-0.099,-0.031,-0.035,-0.01,-0.027,-0.033,-0.009,0.074
NC1(c2ccc(-c3nc4ccn5c(=O)[nH]nc5c4cc3-c3ccccc3)cc2)CCC1,-0.127,0,0.019,0.056,0.144,0.058,0.043,0.215,-0.036,-0.023
CC[C@@H]1C(=O)N(C)c2cnc(Nc3ccc(C(=O)N[C@H]4CC[C@H](N5CCN(CC6CC6)CC5)CC4)cc3OC)nc2N1C(C)C [volasertib],0.001,0.009,0.215,0.09,0.016,-0.088,0.036,-0.118,-0.077,-0.289 (active)
NC1(Cc2ccc(Cl)cc2)CCN(c2ncnc3[nH]ccc23)CC1,-0.149,0.043,0.119,0.038,-0.042,0.071,0.058,0.052,0.117,0.085
Cc1ccc(NC(=O)c2ccc(CN3CC[C@H](N(C)C)C3)c(C(F)(F)F)c2)cc1Nc1nccc(-c2cncnc2)n1 [bafetinib],-0.017,-0.055,-0.022,-0.013,0.191,-0.022,-0.053,-0.028,-0.061,-0.089
CC[C@H](C)[C@H](NC(=O)[C@H]([C@@H](C)CC)N(C)C(C)=O)C(=O)N[C@H](C(=O)N[C@@H](CC(C)C)C(=O)[C@@]1(C)CO1)[C@@H](C)O [epoxomicin],-0.026,0.048,0.345 (active),0.051,-0.045,0.134,0.103,-0.05,-0.033,0.026
NC(=O)c1cnc(N[C@@H]2CCCC[C@@H]2N)nc1Nc1cccc(-n2nccn2)c1,–,-0.001,0.084,0.089,-0.001,0.054,0.079,-0.123,0.11,-0.106
CCCc1cc(C)[nH]c(=O)c1CNC(=O)c1cc(-c2ccnc(N3CCN(C)CC3)c2)cc2c1cnn2C(C)C,-0.067,-0.125,-0.038,-0.051,0.074,-0.05,-0.044,-0.017,0.067,-0.006
O=C1c2ccccc2-c2n[nH]c3cccc1c23,–,-0.009,-0.055,-0.055,-0.004,-0.055,0.018,0.001,-0.093,-0.077
CO[C@H]1C[C@@H]2CC[C@@H](C)[C@@](O)(O2)C(=O)C(=O)N2CCCC[C@H]2C(=O)O[C@H]([C@H](C)C[C@@H]2CC[C@H](n3cnnn3)[C@H](OC)C2)CC(=O)[C@H](C)/C=C(\C)[C@@H](O)[C@@H](OC)C(=O)[C@H](C)C[C@H](C)/C=C/C=C/C=C/1C [zotarolimus],–,-0.035,-0.012,-0.045,-0.028,0.006,-0.034,-0.05,0.093,0.067
O=C1NC(=NCc2cccs2)S/C1=C\c1ccc2ncccc2c1,–,-0.016,-0.015,0.077,-0.007,0.01,-0.063,0.113,0,-0.028
Cc1cc(Nc2cc(CN3CCOCC3)c3nc(C)c(Cc4ccc(Cl)cc4F)n3n2)n[nH]1 [gandotinib],–,-0.269,0.066,-0.004,0.214,0.011,-0.014,0.305,0.051,0.025
O=C(CCCCCCNC(=O)c1cnc(N(c2ccccc2)c2ccccc2Cl)nc1)NO [citarinostat],–,0.192,0,-0.081,-0.053,0.046,0.085,-0.07,-0.033,0.033
c1cn2cc(-c3ccc4cn[nH]c4c3)nc(Nc3ccc(N4CCOCC4)cc3)c2n1 [entospletinib],–,0.036,0.128,0.019,0.011,0.034,-0.116,0.174,-0.043,0.015
CN1CC[C@H](c2c(O)cc(O)c3c(=O)cc(-c4ccccc4Cl)oc23)[C@H](O)C1 [alvocidib],–,-0.131,0.041,0.028,0.108,-0.038,0.047,0.016,0.14,-0.125
COC(=O)N[C@@H](C)CNc1nccc(-c2cn(C(C)C)nc2-c2cc(Cl)cc(NS(C)(=O)=O)c2F)n1 [encorafenib],–,0.01,-0.047,-0.019,0.038,-0.026,0.106,0.082,-0.032,0.014

Structure (SMILES),log2 fold change (ZEB2),log2 fold change (ZER1),log2 fold change (ZFAND5),log2 fold change (ZFAND6),log2 fold change (ZFP91),log2 fold change (ZFPL1),log2 fold change (ZMAT2),log2 fold change (ZMYM1),log2 fold change (ZMYM3),log2 fold change (ZNF143)
Fc1ccc(Cl)cc1-c1nc(Nc2ccncc2)c2nccnc2n1,-0.099,-0.022,0.003,-0.05,0.007,0.101,0.018,-0.057,-0.012,-0.058
CC(=O)c1cnc2ccc(-c3cc(Cl)c(O)c(Cl)c3)nc2c1N[C@H]1CC[C@H](CN(C)C)CC1,–,0.009,-0.025,0.041,0.018,0.023,-0.001,0.055,-0.004,-0.044
CN1CCN(CCOc2cc(OC3CCOCC3)c3c(Nc4c(Cl)ccc5c4OCO5)ncnc3c2)CC1 [saracatinib],0.008,0.013,0.08,-0.035,0.036,0.016,0.026,-0.024,0.098,0.094
CCn1cc(-c2ccnc3[nH]c(-c4cccc(CN(C)C)c4)cc23)c(-c2ccc(NC(=O)N(C)C)cc2)n1,–,-0.16,-0.017,-0.009,0.07,0.032,0.022,0.141,0.018,-0.102
O=C(CCCCCCC(=O)Nc1ccccc1)NO [vorinostat],–,0.055,-0.047,0.04,0.013,-0.053,-0.019,-0.02,0.073,0.037
O=C(Nc1cccc(Nc2ncc(Br)c(NCCc3cnc[nH]3)n2)c1)N1CCCC1,-0.106,-0.015,0.01,-0.058,0.004,-0.047,0.017,-0.136,-0.042,-0.058
CC[C@@H]1C(=O)N(C)c2cnc(Nc3ccc(C(=O)NC4CCN(C)CC4)cc3OC)nc2N1C1CCCC1,–,-0.032,0.052,0.058,0.104,-0.027,0.017,0.202,0.015,-0.018
CN(CCOc1ccc(C[C@@H]2SC(=O)NC2=O)cc1)c1ccccn1 (racemic) [rosiglitazone],0.078,0.103,-0.001,-0.015,-0.101,-0.03,-0.019,0.029,0.001,-0.037
Cn1cc(-c2ccc3c(c2)CCN3C(=O)Cc2cccc(C(F)(F)F)c2)c2c(N)ncnc21,–,-0.021,-0.02,0.067,-0.161,0.049,-0.023,0.07,0.053,-0.129
COc1cc(C(=O)O)ccc1NC(=O)[C@@H]1N[C@@H](CC(C)(C)C)[C@](C#N)(c2ccc(Cl)cc2F)[C@H]1c1cccc(Cl)c1F [idasanutlin],–,-0.188,0.079,-0.096,0.029,-0.026,0.061,0.085,0,0.07
NCC(=O)Nc1ccc(-n2nc(C(F)(F)F)cc2-c2ccc3c(ccc4ccccc43)c2)cc1,-0.343,0.03,0.103,0.061,0.036,0.027,0.016,0.336,0.073,-0.047
CC[C@H](C)n1cc(C)c2c(C(=O)NCc3c(C)cc(C)[nH]c3=O)cc(-c3ccc(N4CCNCC4)nc3)cc21,0.173,0.064,-0.045,-0.05,0.04,-0.013,-0.073,-0.016,0.055,0.068
c1cc(OCCN2CCCCC2)cc(-c2n[nH]c3ccc(-c4nnc[nH]4)cc23)c1,–,0.023,-0.063,-0.006,-0.161,0.008,0.035,-0.229,0.029,-0.06
CNCc1ccc(-c2[nH]c3cc(F)cc4c3c2CCNC4=O)cc1 [rucaparib],–,-0.271,-0.012,-0.241 (active),0.113,0.021,-0.206,0.331,0.049,-0.008
Cc1cccc(CC(=O)N2CCc3c2ccc(-c2cn(C)c4ncnc(N)c24)c3F)n1,–,0.369,-0.032,-0.014,-0.037,-0.041,-0.037,-0.036,-0.121,0.027
C/C(=N\NC(=O)c1cccc(S(=O)(=O)N2CCOCC2)c1)c1cc(Cl)ccc1O,–,0.019,-0.018,-0.075,-0.069,0.099,0.001,-0.174,-0.004,0.127
C[C@@H](N)c1ccc(C(=O)Nc2ccnc3[nH]ccc23)cc1,–,-0.055,-0.021,0.031,0.154,-0.006,-0.012,0.016,0.045,-0.118
CN(C)CC(=O)Nc1ccc2[nH]c(=O)c3ccccc3c2c1,-0.124,-0.099,-0.119,-0.052,-0.074,0,-0.018,-0.046,-0.067,-0.025
CN1CCC(CNc2ccc3ncc(-c4cccc(OC(F)(F)F)c4)n3n2)CC1,–,-0.172,-0.068,-0.037,0.171,-0.085,0.008,0.086,0.035,-0.109
COC(=O)[C@H](CCSC)NC(=O)c1ccc(NC[C@@H](N)CS)cc1-c1ccccc1,-0.382,0.035,0.1,0.061,0.064,-0.007,0.019,0.026,0.035,0.013
CS(=O)(=O)N1CCN(Cc2cc3nc(-c4cccc5[nH]ncc45)nc(N4CCOCC4)c3s2)CC1 [pictilisib],–,0.085,0.007,0.063,-0.07,0.173,0.01,-0.018,-0.022,-0.06
